# From PubChem BioAssay AID1347147 (National Center for Advancing Translational Sciences (NCATS), 2019)
# Records with an inconclusive call do not appear. A call without a number means that no potency is given here. Calls of active or inactive are those of the source. The call rests on the fitted dose curve; in most records, active means well fitted inhibition curve with a large enough effect; inconclusive means small, poorly fitted or top-dose-only effect; inactive means no such curve, though single readings can be large or run the other way.
# Target: N-terminal Xaa-Pro-Lys N-methyltransferase 1 (Homo sapiens) (UniProt Q9BV86)
# Sequence (Q9BV86 whole entry, looked up): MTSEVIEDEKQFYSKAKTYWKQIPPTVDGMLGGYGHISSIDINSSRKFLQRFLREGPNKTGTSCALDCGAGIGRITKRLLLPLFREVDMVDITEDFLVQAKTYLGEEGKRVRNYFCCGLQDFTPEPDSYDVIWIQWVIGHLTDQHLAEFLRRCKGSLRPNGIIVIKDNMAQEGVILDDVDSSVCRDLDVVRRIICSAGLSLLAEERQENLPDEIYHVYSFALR
# Test: qHTS Assay for Inhibitors of N-terminal methyltransferase 1 (NTMT1): MTaseGlo Confirmatory Screen, Round 2
# Conditions: NTMT1 enzyme, MTase-Glo SAH luminescence; series mostly up to 57.4 µM
# Source text: Assay Submitter (PI): Rong Huang Ph.D, Purdue University, West Lafayette, IN 47907
# The N-terminal methytransferase 1 is the first methyltransferase that methylates protein alpha-N-amines and plays an important role in regulating cell mitosis, chromatin interactions and DNA repair. It is observed to be over-expressed in various cancer patient tissues like malignant melanoma and colorectal cancer tissues. Knockdown of NTMT1 in cancer cells causes cell mitotic defects and enhances sensitivity to DNA damaging chemotherapeutics. […] These critical cellular processes in which NTMT1 is implicated, coupled with emerging links to cellular dysfunction, strengthen the inference that NTMT1 is a compelling novel anticancer target. Progress have been made in understanding the molecular properties of NTMT1 and the biological consequences of protein alpha-N-terminal methylation, but there are no specific small molecule probes available for NTMT1 to fully characterize its MTase activity. To address this unmet need, a panel of assay is created and established to enable quantitative high-throughput screening (qHTS) for novel, potent, and selective small molecule NTMT1 inhibitors. Two orthogonal qHTS that use different reagents (ThioGlo vs. MTaseGlo) are developed for primary robotic screening against the NCATS chemical library of more than 400,000 small molecules. Identified inhibitors are reacquired, validated, and further characterized.
# MTaseGlo Assay is a luminescence screen that measure the activity of methyltransferases based on the reaction product S-adenosyl homocysteine (SAH). The substrate SAM is converted to SAH upon enzyme activation. MTase-Glo reagent and detection solution convert SAH to ATP and measure the light from the luciferase reaction.
# Early Translation Branch (ETB)
# National Center for Advancing Translational Sciences (NCATS)
# National Institute of Health (NIH)
# NTMT1 enzyme, substrate SPKRIA, control peptide RCC1-6 is provided by the Huang laboratory.
# In brief, 3 µL of enzyme mixture (final concentrations of 125 nM and 100 µM for NTMT1 and SAM, respectively) into all wells of a 1,536-well solid-bottom white plate (Greiner Bio One, Monroe, NC). 23 nL of DMSO or Ac-RCC1-10 (final concentration range 234 nM to 143 microM) was transferred via Wako Pin-tool (Wako Automation, Richmond, VA) and incubated (RT) for ~15 minutes. Next, 1 µL of substrate (final concentration 1 µM) or buffer was dispensed, and the reaction proceeded for 30 minutes (RT, protected from light) followed by a 1 microL addition of [5X] MTase-Glo Reagent(R). Samples were incubated (RT, protected from light) for 30 minutes to allow for SAH to be converted to ADP, followed by a 5 microL addition of [1X] MTase-Glo Detection Solution(R) to allow for ADP to be converted to ATP, which was then detected with a luciferase reaction. Samples were centrifuged for 15 seconds at 1,000 RPM's, followed by a RT incubation for 30 minutes. Plates were then read using Luminescence optics on a ViewLux detector. Data were normalized to no-enzyme (0% activity) and no-inhibitor (DMSO; 100%) controls, and the resulting percent inhibition data were fitted to a 4-parameter Hill equation using Graphpad Prism.
# Potency means the concentration at half of the fitted maximal effect.
row,SMILES,Potency
1,C[C@](Cc1ccc(O)c(O)c1)(NN)C(=O)O,inactive
2,CC(=O)c1ccc2c(c1)N(CCCN(C)C)c1ccccc1S2,inactive
3,Clc1ccc(N2CCN(Cc3c[nH]c4ncccc34)CC2)cc1,inactive
4,COc1ccc(C(=O)/C(Cc2cc(OC)c(OC)c(OC)c2)=C(\C(=O)O)c2ccc3c(c2)OCO3)cc1,inactive
5,N.N.O=C(O)C1(C(=O)O)CCC1.[Pt],inactive
6,C/C(=C\CNc1ncnc2c1ncn2[C@@H]1O[C@H](CO)[C@@H](O)[C@H]1O)CO,inactive
7,CSc1ccc2c(c1)N(CCC1CCCCN1C)c1ccccc1S2 (stereo not given),inactive
8,O=C1NC(=O)C(c2ccccc2[N+](=O)[O-])=C1Nc1ccc(O)c(Cl)c1,inactive
9,Cc1cc(C)c(/C=C2\C(=O)Nc3ccccc32)[nH]1,inactive
10,N[C@@H](Cc1c[nH]c2ccc(O)cc12)C(=O)O,inactive
11,OCCN1CCN(CCCN2c3ccccc3Sc3ccc(Cl)cc32)CC1,inactive
12,COC(=O)C1=C(C)NC(C)=C(C(=O)OC)C1c1ccccc1[N+](=O)[O-],inactive
13,O=C1Cc2c([nH]c3ccc(Br)cc23)-c2ccccc2N1,inactive
14,CCCCNc1ccc(C(=O)OCCN(C)C)cc1,inactive
15,CN=c1nc(-c2ccccc2)n(-c2ccccc2)s1,1 µM (active)
16,OCC1OC(n2cnc3c(=S)nc[nH]c32)C(O)C1O (stereo not given),inactive
17,N.N.N.N.N.N.N.N.N.N.N.N.N.N.O.O.[Ru+4].[Ru+5].[Ru+5],31.6 µM (active)
18,Oc1ccccc1O,inactive
19,OCC1OC(n2cnc3c(NCc4ccco4)ncnc32)C(O)C1O (stereo not given),inactive
20,CSc1ccc(C(=O)c2[nH]c(=O)[nH]c2C)cc1,inactive

row,SMILES,Potency
1,OC[C@H]1O[C@@H](n2cnc3cncnc32)[C@H](O)[C@@H]1O,5.62 µM (active)
2,CCCCCCCCCCCCCCCCCC(=O)OC(CC(=O)O)C[N+](C)(C)C (stereo not given),inactive
3,CN(C)c1ccc(/C=C2\C(=O)Nc3ccccc32)cc1,inactive
4,O=C(/C=C/c1ccc(O)cc1)c1ccc(O)cc1O,inactive
5,S=C(Nc1ccccc1)Nc1nccs1,inactive
6,C[C@H](NC(=O)/C(C#N)=C/c1ccc(O)c(O)c1)c1ccccc1,inactive
7,COc1cc2c(NC3CCN(C)CC3)cc(N3CCCCN(C)CC3)cc2cc1OCCOCCN(C)C,inactive
8,OCCNc1ncnc2c1ncn2[C@@H]1O[C@@H](CO)[C@H](O)[C@@H]1O,inactive
9,COc1cc(/C=C(\C#N)C(=O)Nc2nnc(C(F)(F)F)s2)ccc1OCc1ccc(C(F)(F)F)cc1C(F)(F)F,inactive
10,NC[C@@H]1O[C@H](C23CC4CC(CC(C4)C2)C3)Cc2c1ccc(O)c2O,inactive
11,Cc1cc2nc3c(=O)[nH]c(=O)nc-3n(C[C@H](O)[C@H](O)[C@H](O)COP(=O)(O)OP(=O)(O)OC[C@H]3O[C@@H](n4cnc5c(N)ncnc54)[C@H](O)[C@H]3O)c2cc1C,inactive
12,CCCc1cc(C)[nH]c(=O)c1CNC(=O)c1cc(-c2ccc(N3CCN(C(C)C)CC3)nc2)cc2c1cnn2C(C)C,inactive
13,O=c1c(-c2ccc(O)cc2)coc2cc(O)cc(O)c12,inactive
14,CN(C)CCCN1c2ccccc2Sc2ccc(Cl)cc21,inactive
15,O=C1c2c(O)cc(O)cc2OC(c2ccc(O)c(O)c2)C1O (stereo not given),inactive
16,CN1CCN(CCCN2c3ccccc3Sc3ccc(Cl)cc32)CC1,inactive
17,Nc1nc(Cl)nc2c1ncn2[C@@H]1O[C@H](CO)[C@@H](O)[C@H]1O,inactive
18,Nc1ncnc2c1[nH]c(=S)n2C1OC(CO)C(O)C1O (stereo not given),inactive
19,O=C1Nc2ccc(I)cc2/C1=C/c1cc(Br)c(O)c(Br)c1,8.91 µM (active)
20,CC[n+]1c(/C=C/C=C2/N(C)c3ccccc3C2(C)C)sc2ccccc21,14.1 µM (active)
